Each sequence was assayed against PUM1 PUF domain R5-RYS (Homo sapiens, UniProt Q14671 828-1176, C1007R;R1008Y;Q1011S) (assay: yeast three-hybrid, YBZ-1, SC-Leu-His + 0.5 mM 3-AT, 4 days). Conditions: tags: N-Gal4 AD-HA kept; label: inside an RPR1-promoter hybrid RNA with tandem MS2 sites; ssRNA.
In short: (§1)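 The interaction score is the log change in variant frequency from input to selection. Scores were computed in log2 with a pseudocount of 1 for absent variants, using Illumina sequencing of PCR-amplified repeat regions. The input came from four days on SC-Leu and the selection from four days on SC-Leu-His + 0.5 mM 3-AT. The cells were strain YBZ-1 (LexA–MS2 coat fusion, HIS3 reporter) co-expressing Pumilio-1 PUF domain libraries and matching RNA elements from a centromeric plasmid.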

Chain of PUM1 PUF domain R5-RYS (Q14671 828-1176 C1007R/R1008Y/Q1011S): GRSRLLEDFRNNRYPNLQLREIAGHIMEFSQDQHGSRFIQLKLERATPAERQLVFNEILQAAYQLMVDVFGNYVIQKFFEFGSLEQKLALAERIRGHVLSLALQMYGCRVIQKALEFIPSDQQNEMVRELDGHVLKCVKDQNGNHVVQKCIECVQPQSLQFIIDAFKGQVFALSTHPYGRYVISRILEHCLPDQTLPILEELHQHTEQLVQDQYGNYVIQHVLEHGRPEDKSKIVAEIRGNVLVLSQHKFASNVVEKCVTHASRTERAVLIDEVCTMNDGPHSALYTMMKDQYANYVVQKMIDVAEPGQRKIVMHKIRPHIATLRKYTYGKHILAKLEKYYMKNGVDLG

How did the binding signal turn out when “GGCUAGAACUAGUGGAUCCCCCGGCGCCCGGCGGCUCGAGCCCGGGUAAGUGUCAAUAGUCUGCAUGCCGCCGGGCGCCAUGCCUGCAGGUCGACUCUAGAAAACAUG” was run?
The binding signal was 5.4 log2 enrichment (interaction score).

How did the binding signal turn out when “GGCUAGAACUAGUGGAUCCCCCGGCGCCCGGCGGCUCGAGCCCGGGUAAGUGUAAAUAGUCUGCAUGCCGCCGGGCGCCAUGCCUGCAGGUCGACUCUAGAAAACAUG” was run?
Its binding signal is 3.42 log2 enrichment (interaction score).

How did the binding signal turn out when “GGCUAGAACUAGUGGAUCCCCCGGCGCCCGGCGGCUCGAGCCCGGGUAAGUGUUAAUAGUCUGCAUGCCGCCGGGCGCCAUGCCUGCAGGUCGACUCUAGAAAACAUG” was run?
The binding signal was 3.23 log2 enrichment (interaction score).

These sequences were tested against PUM1 PUF domain R4-SPA (Homo sapiens, UniProt Q14671 828-1176, N971S;H972P;Q975A) in the same assay as above. Conditions: tags: N-Gal4 AD-HA kept; label: inside an RPR1-promoter hybrid RNA with tandem MS2 sites; ssRNA.
Chain of PUM1 PUF domain R4-SPA (Q14671 828-1176 N971S/H972P/Q975A): as the sequence (Q14671 828-1176 C1007R/R1008Y/Q1011S) above, with N144S, H145P, Q148A, R180C, Y181R, S184Q counted along it
In short: as §1

With “GGCUAGAACUAGUGGAUCCCCCGGCGCCCGGCGGCUCGAGCCCGGGUAAGUGUACAUAGUCUGCAUGCCGCCGGGCGCCAUGCCUGCAGGUCGACUCUAGAAAACAUG” as the sequence, how does the binding signal read?
Its binding signal is 1.59 log2 enrichment (interaction score).

How did the binding signal turn out when “GGCUAGAACUAGUGGAUCCCCCGGCGCCCGGCGGCUCGAGCCCGGGUAAGUGUAUAUAGUCUGCAUGCCGCCGGGCGCCAUGCCUGCAGGUCGACUCUAGAAAACAUG” was run?
The binding signal was 3.25 log2 enrichment (interaction score).

With “GGCUAGAACUAGUGGAUCCCCCGGCGCCCGGCGGCUCGAGCCCGGGUAAGUGUAAAUAGUCUGCAUGCCGCCGGGCGCCAUGCCUGCAGGUCGACUCUAGAAAACAUG” as the sequence, how does the binding signal read?
The binding signal was 3.03 log2 enrichment (interaction score).

The sequences below were run against PUM1 PUF domain R5-RFL (Homo sapiens, UniProt Q14671 828-1176, C1007R;R1008F;Q1011L) in the same assay as above. Conditions: tags: N-Gal4 AD-HA kept; label: inside an RPR1-promoter hybrid RNA with tandem MS2 sites; ssRNA.
Chain of PUM1 PUF domain R5-RFL (Q14671 828-1176 C1007R/R1008F/Q1011L): as the sequence (Q14671 828-1176 C1007R/R1008Y/Q1011S) above, with Y181F, S184L counted along it
In short: as §1

Which binding signal does the source give for “GGCUAGAACUAGUGGAUCCCCCGGCGCCCGGCGGCUCGAGCCCGGGUAAGUGUCAAUAGUCUGCAUGCCGCCGGGCGCCAUGCCUGCAGGUCGACUCUAGAAAACAUG” here?
Its binding signal is 4.06 log2 enrichment (interaction score).

With “GGCUAGAACUAGUGGAUCCCCCGGCGCCCGGCGGCUCGAGCCCGGGUAAGUGUAAAUAGUCUGCAUGCCGCCGGGCGCCAUGCCUGCAGGUCGACUCUAGAAAACAUG” as the sequence, how does the binding signal read?
Its binding signal is 3.51 log2 enrichment (interaction score).

How did the binding signal turn out when “GGCUAGAACUAGUGGAUCCCCCGGCGCCCGGCGGCUCGAGCCCGGGUAAGUGUUAAUAGUCUGCAUGCCGCCGGGCGCCAUGCCUGCAGGUCGACUCUAGAAAACAUG” was run?
Its binding signal is 4.97 log2 enrichment (interaction score).

Each sequence was assayed against PUM1 PUF domain R5-RAQ (Homo sapiens, UniProt Q14671 828-1176, C1007R;R1008A) in the same assay as above. Conditions: tags: N-Gal4 AD-HA kept; label: inside an RPR1-promoter hybrid RNA with tandem MS2 sites; ssRNA.
Chain of PUM1 PUF domain R5-RAQ (Q14671 828-1176 C1007R/R1008A): as the sequence (Q14671 828-1176 C1007R/R1008Y/Q1011S) above, with Y181A, S184Q counted along it
In short: as §1

With “GGCUAGAACUAGUGGAUCCCCCGGCGCCCGGCGGCUCGAGCCCGGGUAAGUGUCAAUAGUCUGCAUGCCGCCGGGCGCCAUGCCUGCAGGUCGACUCUAGAAAACAUG” as the sequence, how does the binding signal read?
Its binding signal is 4.49 log2 enrichment (interaction score).

With “GGCUAGAACUAGUGGAUCCCCCGGCGCCCGGCGGCUCGAGCCCGGGUAAGUGUAAAUAGUCUGCAUGCCGCCGGGCGCCAUGCCUGCAGGUCGACUCUAGAAAACAUG” as the sequence, how does the binding signal read?
The binding signal was 1.44 log2 enrichment (interaction score).

How did the binding signal turn out when “GGCUAGAACUAGUGGAUCCCCCGGCGCCCGGCGGCUCGAGCCCGGGUAAGUGUUAAUAGUCUGCAUGCCGCCGGGCGCCAUGCCUGCAGGUCGACUCUAGAAAACAUG” was run?
Its binding signal is 4.06 log2 enrichment (interaction score).

These sequences were tested against PUM1 PUF domain R3-FYG (Homo sapiens, UniProt Q14671 828-1176, C935F;R936Y;Q939G) in the same assay as above. Conditions: tags: N-Gal4 AD-HA kept; label: inside an RPR1-promoter hybrid RNA with tandem MS2 sites; ssRNA.
Chain of PUM1 PUF domain R3-FYG (Q14671 828-1176 C935F/R936Y/Q939G): as the sequence (Q14671 828-1176 C1007R/R1008Y/Q1011S) above, with C108F, R109Y, Q112G, R180C, Y181R, S184Q counted along it
In short: as §1

With “GGCUAGAACUAGUGGAUCCCCCGGCGCCCGGCGGCUCGAGCCCGGGUAAGUGUAAAUAGUCUGCAUGCCGCCGGGCGCCAUGCCUGCAGGUCGACUCUAGAAAACAUG” as the sequence, how does the binding signal read?
The binding signal was 4.62 log2 enrichment (interaction score).

How did the binding signal turn out when “GGCUAGAACUAGUGGAUCCCCCGGCGCCCGGCGGCUCGAGCCCGGGUAAGUGUAAGUAGUCUGCAUGCCGCCGGGCGCCAUGCCUGCAGGUCGACUCUAGAAAACAUG” was run?
Its binding signal is 7.3 log2 enrichment (interaction score).

Which binding signal does the source give for “GGCUAGAACUAGUGGAUCCCCCGGCGCCCGGCGGCUCGAGCCCGGGUAAGUGUAAUUAGUCUGCAUGCCGCCGGGCGCCAUGCCUGCAGGUCGACUCUAGAAAACAUG” here?
The binding signal was 5.45 log2 enrichment (interaction score).

— paper PMC8384837, “Expanding the binding specificity for RNA recognition by a PUF domain”
